Experimental data: PubChem BioAssay AID777 (Sanford-Burnham Center for Chemical Genomics, 2007)
The whole screen tested about 96,000 compounds, of which about 19,000 (20%) were called active. Only a sample is shown. Values without a mark were called inactive.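 Rule for the calls: active = blocking of liver enzyme CYP2C9 beyond about 50% at 5 µM (limit read from the data); inactive = the rest.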

Target: Cytochrome P450 2C9 (Homo sapiens) (UniProt P11712)
Assay: blockers of cytochrome P450 2C9 activity – biochemical, luminescence, ADME assay, primary screen (AID 777)
Details: CYP2C9 Supersomes, luciferin-H conversion, at 5 µM, active compounds read high

Chain of Cytochrome P450 2C9 (Homo sapiens) (P11712 whole entry, looked up): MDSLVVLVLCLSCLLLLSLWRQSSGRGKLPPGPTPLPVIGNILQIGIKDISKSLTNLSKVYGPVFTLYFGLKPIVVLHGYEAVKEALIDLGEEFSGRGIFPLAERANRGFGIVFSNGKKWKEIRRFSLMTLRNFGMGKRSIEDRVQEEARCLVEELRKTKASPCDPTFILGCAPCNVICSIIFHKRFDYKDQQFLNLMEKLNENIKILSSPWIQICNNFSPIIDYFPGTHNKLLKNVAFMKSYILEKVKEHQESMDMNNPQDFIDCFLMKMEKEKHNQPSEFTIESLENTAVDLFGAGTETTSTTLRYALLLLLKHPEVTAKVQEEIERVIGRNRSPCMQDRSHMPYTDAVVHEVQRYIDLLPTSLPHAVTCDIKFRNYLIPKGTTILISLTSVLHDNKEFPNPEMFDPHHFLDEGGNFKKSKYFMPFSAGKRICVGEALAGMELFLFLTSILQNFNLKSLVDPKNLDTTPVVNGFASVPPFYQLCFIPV

SMILES	inhibition
O=S(=O)(c1cnccc1N1CCN(/N=C/c2ccc(Br)cc2)CC1)N1CCCCC1	-9.2%
O=C1C(C=NCC2CCCO2)=C(O)c2ccccc21 (stereo not given)	3.5%
CCCOC(=O)CC1C(=O)NCCN1Cc1ccc(F)cc1 (stereo not given)	6.4%
O=C(Cn1c(=O)sc2ccccc21)Nc1ccc2c(c1)OCCO2	7%
CC(=O)c1cn(CCCCCCCCCCn2cc(C(C)=O)c(=O)[nH]c2=O)c(=O)[nH]c1=O	3.4%
Cc1nnc(SCC(=O)N(C(C)C)C(C)C)nc1C	-18.5%
COC(=O)c1ccc(CN(c2ccccc2OC)S(=O)(=O)c2cccs2)o1	94.6% (active)
c1ccc(-c2nnc(SCc3nc4ccccc4[nH]3)o2)cc1	50.9% (active)
O=C(CNC(=O)c1ccccc1)NCC(=O)OCc1ccc(Cl)cc1	4.4%
Cc1nc(SCC(=O)N2CCc3ccccc3C2)c2c(C)c(C)sc2n1	55.9% (active)
CCOC(=O)c1ccc(N2C(=O)CC(Sc3nc(O)c(CC)c(=O)[nH]3)C2=O)cc1 (stereo not given)	26.2%
Cc1c(Br)cc(C(=O)N2CCCCCC2)c(C)c1C	-38.3%
N=c1oc2ccccc2cc1C(=O)N/N=C/c1ccccc1	27.9%
COc1ccccc1Nc1nc(N)nc(CN(C)C2CCCCC2)n1	-18.4%
O=C(O)c1ccc(F)c(S(=O)(=O)Nc2ccccc2)c1	17%
COc1ccc(CNC2CCCCC2)cc1	2.3%
O=C(NCCCCO)C(F)(F)C(F)(F)C(F)(F)C(=O)NCCCCO	-24.7%
Cc1[nH]c2ccc(S(N)(=O)=O)cc2c1C	-42.1%
COc1cccc(N2CCN(C(=O)Nc3ccc4c(c3)NC(=O)CO4)CC2)c1	13%
C[C@H](NC(=O)OC(C)(C)C)c1nnc(SCC(N)=O)o1	30.9%
C=CCSc1nc(Cc2ccc(Cl)cc2)nc2ccccc12	2.7%
CCCc1nc2ccccc2c(=O)n1NC(=O)c1c(O)c2ccccc2[nH]c1=O	60.6% (active)
Cc1[nH]nc(-c2ccc(OCc3cnn(-c4ccccc4)c3)cc2O)c1Oc1ccc(Cl)cc1	66.2% (active)
CC(=O)c1ccc(NC(=O)N[C@@H](Cc2ccccc2)C(=O)O)cc1	4.2%
COc1ccc(CN(C(=O)c2cccs2)c2nccs2)cc1OC	99% (active)

SMILES	inhibition
O=C(Nc1cccc2ncccc12)C(Cl)(Cl)Cl	49.6%
CC(=O)N(Cc1cccs1)C1CCOC(C)(C)C1 (stereo not given)	9.1%
COC(=O)c1sccc1N/N=C(\C)c1ccc(F)c(Cl)c1	9.3%
CC(C)N(c1ccccc1)c1ncnc(NCCC(=O)O)c1[N+](=O)[O-]	-1.4%
COc1ccccc1OCc1nc2ccccc2s1	51.7% (active)
Cc1cc(C)c2c(-n3cccc3)c(NC(=O)OCc3ccccc3)sc2n1	13.2%
Cc1cccc(NC(=O)CSc2nnc(NC(=O)CN3CCOCC3)s2)c1	10.9%
CCOc1ccc(C(=O)Nc2ccncc2)cc1	94.8% (active)
COc1ccc(Cl)cc1S(=O)(=O)N1CCN(CC(=O)C(C)(C)C)CC1	-142%
COc1ccc(/C(N)=N/OC(=O)Oc2ccccc2)cc1	21.5%
Cc1cc(N2CCN(S(=O)(=O)c3ccc(C)c(C)c3)CC2)c2ccccc2n1	89.9% (active)
Cc1nc2ccc(C(=O)O)cc2[nH]1	14.9%
CCc1cccc2c(C=C(C#N)C#N)cn(CC(=O)N3CCCCC3)c12	0%
OC(CN1C2=NCCCN2c2ccccc21)c1ccc(Br)cc1 (stereo not given)	17.7%
NC(=O)C1CC=CCC1C(=O)OCC(Cl)=C(Cl)Cl (stereo not given)	2.9%
O=C(Nc1ccc(NC(=O)c2cccs2)cn1)c1ccco1	23.5%
CCn1cc(C(=O)N2CCN(C3CCCCC3)CC2)c2cc(OC)c(OC)cc2c1=O	19%
COCCCNCC(=O)Nc1sc(C)c(C)c1C(=O)OC	39.5%
O=S(=O)(Cc1cc(Sc2ccccc2)nc(-c2ccccc2)n1)c1ccccc1	52.5% (active)
O=c1[nH]n(-c2cccc(Cl)c2)c2ncccc12	-10.7%
CNC(=O)n1ccc(C(=O)N2CCCCC2)n1	-19.7%
CC(=O)NC(C)(C)C1CC=C(C)/C(=N\O)C1 (stereo not given)	-8.6%
Cc1nc2nc3c(cn2n1)C(=O)CC(c1ccccc1)C3 (stereo not given)	65.6% (active)
Cc1cc([N+](=O)[O-])c(N2CCC[C@@H]2C(=O)O)c([N+](=O)[O-])c1	5.1%
CSc1sc(C)cc1C1C(C#N)=C(N)N(c2cccnc2)C2=C1C(=O)CCC2 (stereo not given)	23%

SMILES	inhibition
CC(=NCc1ccco1)C1=C(O)c2ccccc2C1=O	78.9% (active)
Cn1c(C(=O)NCCCN2CCCCC2)cc2sccc21	6.6%
CCCC(=O)Nc1ccc(Cl)c(NC(=O)c2ccc(Br)o2)c1	16.1%
Cc1ccc(-n2c(=O)c(C#N)cc3c(=O)n4ccccc4nc32)cc1C	-2.8%
CCOc1ccccc1Nc1nnc(SCc2ccc(C(=O)OC)o2)s1	-73.5%
O=c1cc(O)nc(SCc2ccccc2Cl)[nH]1	37%
Cc1ccc(-n2nc3ccc(NC(=O)/C=C/c4ccco4)cc3n2)cc1C	34.5%
O=C(CC(O)(C(F)(F)F)C(F)(F)F)Nc1ccc(Cl)c(Cl)c1	65% (active)
COc1ccc2[nH]c(C)c(CCN(Cc3cccs3)C(=S)Nc3ccccc3OC)c2c1	43.2%
CCC(c1nnnn1Cc1ccccc1)N(Cc1cc2cc(OC)ccc2[nH]c1=O)CC1CCCO1 (stereo not given)	66.2% (active)
COc1ccc(C(CNC(=O)c2cccnc2SC)N2CCOCC2)cc1 (stereo not given)	6.9%
Cc1noc(NS(=O)(=O)c2ccc(N3CC(O)=C(c4ccccc4)C3=N)cc2)c1C	3.3%
CC1CCC(NC(=O)c2ccc(N3CCCC3=O)cc2)CC1 (stereo not given)	5.2%
CSCCC(NC(=O)C1CCC(C)CC1)C(=O)NCc1ccco1 (stereo not given)	10.7%
COc1ccc(-c2nn(-c3ccccc3)cc2C(=O)Nc2nc(CC(C)=O)ns2)cc1	10.8%
COC(=O)c1ccccc1NC(=O)c1cncc(Br)c1	-3.1%
COC(=O)CNC(=O)c1ccc2c(c1)S(=O)(=O)c1ccccc1C2=O	-14.1%
Cc1cc(C)c(C)c(S(=O)(=O)Nc2ccc(O)cc2)c1C	-16.6%
COc1ccc(N2C(=O)C3CCCN3C2c2cccs2)cc1 (stereo not given)	31.3%
Cc1cc(O)cc(O)c1C(=O)Cc1cnn(-c2ccccc2)c1	63.4% (active)
COc1ccc(/C(O)=C2/C(=O)C(=O)N(CC3CCCO3)C2c2ccc(OC)c(OC)c2)cc1 (stereo not given)	35.9%
Clc1ccc(CSc2nnc([C@@H]3CCCN3)o2)cc1	31.8%
Cc1ccc(S(=O)(=O)N2CCN(C(=O)CCC(=O)NC3CCCc4ccccc43)CC2)cc1 (stereo not given)	32.1%
CCOc1ccc(Nc2nc(Cc3nnc(SCC(=O)c4ccc(C)cc4)o3)cs2)cc1	83.7% (active)
CCOC(=O)CN1CC23C=CC(O2)C(C(=O)Nc2ccc(F)cc2)C3C1=O (stereo not given)	-21.8%

SMILES	inhibition
Cn1c(=O)c2c(n(Cc3ccccc3)c1=O)NC(=O)C2CC(=O)N1CCc2ccccc2C1 (stereo not given)	-4.4%
COc1cc(OC)cc(-c2cc3nc(C4CCN(C(=O)OC(C)(C)C)CC4)cc(=O)n3[nH]2)c1	-10.3%
CCOC(=O)C1(S(=O)(=O)c2ccc(Cl)cc2)CCN(Cc2ccccc2)CC1	21.8%
C=CCNc1nc(N)c(C(=C(C#N)C#N)c2ccccc2)s1	69.6% (active)
O=C(NCCCn1ccnc1)Nc1ccc(Cl)cc1Cl	97.7% (active)
COC(=O)c1ccc(C2C3=C(Nc4nnnn42)c2ccccc2OC3)cc1 (stereo not given)	92.8% (active)
O=C(c1cccs1)N(C(=O)c1cccs1)c1ccccn1	21.5%
COc1ccc(CC(NC(C)=O)C(=O)NC2CCN(C(=O)Nc3ccc(C#N)cc3)CC2)cc1OC (stereo not given)	9.3%
CS(=O)(=O)N1CCCC(C(=O)N2CCOCC2)C1 (stereo not given)	-11.8%
CCOC(=O)CSc1nnc(-c2cccc(Br)c2)o1	-12.3%
COC(=O)c1ccc(N(CC(=O)NC2CCCC2)C(=O)CNC(=O)c2ccco2)cc1	28.7%
O=C1CC2(CCCCC2)Oc2ccc(OCC(=O)N3CCOCC3)cc21	2.2%
CCCCC(CC)C(=O)Nc1ccc(Cl)cn1 (stereo not given)	7.6%
O=C(NC1CC1)c1ccc2c(c1)NC(=O)c1ccccc1S2	11.1%
Cc1ccc(C(=O)c2c(NC(=O)c3ccccc3)sc(C)c2C)cc1	43%
COc1cccc(N(CC(=O)Nc2cccc(F)c2)S(C)(=O)=O)c1	45.4%
CCc1ccc(NC(=O)CS(=O)CC(=O)NCCCc2ccccc2)cc1 (stereo not given)	38.5%
O=C(Oc1ccccc1)c1ccc2nccnc2c1	17%
O=C(Cc1ccc(-n2c(=O)[nH]c3ccccc3c2=O)cc1)N1CCN(c2cccc(Cl)c2)CC1	57.5% (active)
COc1cccc(-n2cc(C(=O)O)c3ccccc3c2=O)c1	0.5%
CCCCCCC(=O)N(O)C1CC(=O)N(c2ccccc2)C1=O (stereo not given)	-18.5%
O=C(CN1C2CCC1CC(NC(=O)C1CC1)C2)NCc1ccccc1 (stereo not given)	-10.9%
CS(=O)(=O)N1CCN(C(=O)Cc2ccccc2)CC1	-5.4%
COc1ccccc1N1CCN(C(=O)Cn2nnc(-c3cccs3)n2)CC1	47.2%
Cc1noc(C)c1S(=O)(=O)Nc1ccc(C(=O)O)cc1	1.8%
